Screens from PubChem.
Shown are actives, neighbours in structure and some others; about 1.3% of the full set was active somewhere.
Vaccinia Venus – vaccinia inhibition (Venus reporter); Vaccinia virus Venus reporter expression, fluorescence; Potency, µM (highest dose often 36.5 µM), for the others: at the top dose activity change, negative = inhibition, most hits filed as inhibitors; 0.46% of 330,000 active; calls by dose curve; tested in A549 cells; also: % is scaled to controls: 0 for no effect and ±100 for the full control effect; nearly all actives have a fitted effect of over 30% in size
AmpC inh detg – inhibitors of E. coli AmpC beta-lactamase with detergent; 0.041% of 370,000 active; AID 485294; P00811; Potency, µM (highest dose often 114 µM), inactives show top-dose activity change, negative = inhibition, usual class: inhibitors; AmpC hydrolysis of nitrocefin, absorbance 480 nm, 0.01% Triton;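 also: 0% = no-compound wells and -100% = no-enzyme wells; nearly all actives have a fitted effect of over 25% in size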
Target sequence (P00811 whole entry, looked up): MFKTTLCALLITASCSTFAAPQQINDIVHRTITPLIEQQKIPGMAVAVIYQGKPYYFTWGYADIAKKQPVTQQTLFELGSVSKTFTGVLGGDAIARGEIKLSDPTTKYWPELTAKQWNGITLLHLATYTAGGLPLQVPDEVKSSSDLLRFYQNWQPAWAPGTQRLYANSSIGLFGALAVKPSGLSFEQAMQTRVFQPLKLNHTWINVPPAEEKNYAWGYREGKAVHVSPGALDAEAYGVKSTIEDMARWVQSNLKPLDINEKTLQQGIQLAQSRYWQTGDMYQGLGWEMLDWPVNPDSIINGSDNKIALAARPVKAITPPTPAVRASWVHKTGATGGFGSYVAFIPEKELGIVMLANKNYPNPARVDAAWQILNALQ
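20 mM phosphate pH 7.0 + 0.01% (detergent screen) or 0.0001% Triton X-100; 5.3 nM AmpC reagent; cpd preinc 15 min RT; nitrocefin (800 uM stock) to start; A480 q20 s × 4 min; Activity was normalised to no-enzyme and no-compound control wells.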
AmpC inh no detg – inhibitors of E. coli AmpC beta-lactamase without detergent | P00811 | AmpC nitrocefin hydrolysis, absorbance 480 nm, 0.0001% Triton | Potency, µM (titrated, usually from 57.1 µM), for the others: at the highest dose activity change, negative = inhibition, hits mostly inhibitors | 0.52% of 330,000 active | AID 485341;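 also: plate controls were no compound for no effect and no enzyme for full effect; nearly all actives have a fitted effect of over 20% in size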
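20 mM phosphate pH 7.0 + 0.01% (detergent screen) or 0.0001% Triton X-100; 5.3 nM AmpC reagent; cpd preinc 15 min RT; nitrocefin (800 uM stock) to start; A480 q20 s × 4 min; Activity was normalised to no-enzyme and no-compound control wells.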
Vaccinia mCherry – vaccinia inhibition (mCherry reporter) | Vaccinia virus mCherry reporter infection, fluorescence | 0.63% of 310,000 active | Potency, µM (top dose mostly 36.5 µM), for the others: at the top dose activity change, negative = inhibition, most hits filed as inhibitors; calls by dose curve; tested in A549 cells; also: % is scaled to controls: 0 for no effect and ±100 for the full control effect; nearly all actives have a fitted effect of over 35% in size
SARS PLpro yeast – SARS-CoV PLP inhibition in yeast | S. cerevisiae expressing SARS-CoV PLpro, growth rescue | Potency, µM (series often up to 32.9 µM), without a hit: at the highest dose activity, positive = growth rescue, most hits filed as activators | 0.19% of 330,000 active | AID 485353; calls by dose curve; also: 0% is about no effect; nearly all actives have a fitted effect of over 55% in size
Active calls of the source: *; i = inactive; u = inconclusive; x = no result given; [ ] = remark or other dose. Unless noted, calls follow the shape of the dose curve; as a rule, active = well fitted curve in the direction sought with a large enough effect; inconclusive = small, poorly fitted or top-dose-only effect, or another doubt; inactive = no such curve, though single readings can be large; an effect the other way counts as inactive or inconclusive. Potency is read from the fitted curve at half-maximal effect.

SMILES	Vaccinia Venus	AmpC inh detg	AmpC inh no detg	Vaccinia mCherry	SARS PLpro yeast
CCOC(=O)N1CCc2c(sc3c2c(=O)n(Cc2ccccc2)c(=O)n3CC(=O)Nc2cccc(CC)c2)C1	-9%	-2%	x	-17%	x
Cc1c(C(=O)c2ccccc2)oc2ccc3ccccc3c12	5%	-4%	-19%	-8%	0%
Cc1nc(C)c(CC(=O)N2CCOc3ccc(CN4CCN(c5ccccn5)CC4)cc3C2)s1	-27%	x	x	u	x
COCc1c(C(=O)NC2CCCC2)cnn1-c1nccc(-c2cccs2)n1	-8%	x	x	i	x
O=S(=O)(NC(=S)c1ccccc1)c1ccccc1	-4%	x	x	i	x
CCCCS(=O)(=O)CC(COc1ccccc1)OC(=O)c1ccccc1 (configuration not stated)	7.9µM*	u	-19%	x	-2%
Cc1cnc(-n2ncc(C(=O)NCC(C)(C)N3CCOCC3)c2C)nc1-c1cccs1	10%	x	x	-8%	x
NS(=O)(=O)c1cccc(NC(=O)CSc2nc3ccccc3c(=O)n2CCCN2CCOCC2)c1	-9%	-7%	32µM*	-5%	2%
CCCOc1ccc(-c2cnc(N)s2)cc1	5µM*	-11%	-20%	4.5µM*	-14%
COc1ccc(N2CCN(CC(=O)Nc3c(C)cccc3C)CC2)cc1	-12%	x	x	-5%	x
COc1ccccc1N1CCN(CC2CN3C(=O)N(C)c4ccccc4C3=N2)CC1 (configuration not stated)	-13%	x	x	-9%	x
Cc1cc(C(=O)Nc2ccccc2-c2nc(CNC(=O)c3sc(C)nc3C)c(C)o2)c(C)o1	6%	x	x	-3%	x
Cc1cc(Nc2cc(F)ccc2C)n2ncnc2n1	-8%	-4%	28µM*	-17%	24%
CCC(C)(NC(=O)c1ccc(=O)[nH]c1)C(=O)NC1CCCC1 (configuration not stated)	-3%	u	2.8µM*	i	-13%
COc1ccc(-c2nn3c(-c4cc(C)[nH]n4)nnc3s2)cc1	-19%	x	x	-27%	x
COc1ccccc1-c1nnc(NC(=O)CCS(=O)(=O)c2ccccc2)o1	u	2%	-5%	8.9µM*	-4%
Clc1ccc2nnnc(-c3ccccc3)c2c1	13µM*	u	-15%	13µM*	-39%
CCOc1ccc2cc(S(=O)(=O)N3CCOCC3)ccc2c1	-12%	-2%	0.4µM*	-17%	-1%
Cc1ccc(S(=O)(=O)Nc2cc(=O)[nH]c(SCc3ccccc3Cl)n2)cc1	u	u	10µM*	-3%	13%
Cc1ccc(S(=O)(=O)NC(=O)Nc2nnc(C)s2)cc1	x	2%	0.4µM*	x	-2%
Cc1cc(Nc2cccc(C(F)(F)F)c2)n2nc(C)nc2n1	10µM*	3%	-6%	x	1%
COc1ccc(CN2C(=O)NC(=O)/C(=C/c3ccoc3)C2=O)cc1	x	-5%	10µM*	x	2%
Cc1ccc(-c2nnc(NC(=O)CCS(=O)(=O)c3ccc(F)cc3)o2)c(C)c1	-15%	-10%	-1%	-21%	3%
Cc1cc(S(=O)(=O)NCc2nc(N3CCCC3)c3cc(Cl)ccc3n2)c(C)s1	-11%	x	x	-22%	x
CN(C(=O)COC(=O)/C=C/c1cccc([N+](=O)[O-])c1)C1CCS(=O)(=O)C1 (configuration not stated)	2.8µM*	3%	3%	1.8µM*	-1%
SMILES	Vaccinia Venus	AmpC inh detg	AmpC inh no detg	Vaccinia mCherry	SARS PLpro yeast
Cc1ccc(S(=O)(=O)N(C)C)cc1NC(=O)c1cncc(Br)c1	8.9µM*	-16%	-21%	6.3µM*	17%
C=C1CC(Cn2cc(Br)c(=O)[nH]c2=O)(c2ccc(-c3ccccc3)cc2)OC1=O (configuration not stated)	7.9µM*	x	x	2.8µM*	x
CCN(CC)CCCn1c(=S)[nH]c2ccc(Cl)cc2c1=O	x	1%	0.28µM*	x	3%
COc1ccc(-c2sc(Nc3ccccc3)n[n+]2-c2ccccc2)cc1Br	-4%	u	-34%	-18%	3%
CCCCn1c(=N)n(CCOc2ccc(C)cc2)c2ccccc21	u	u	34%	14µM*	1%
CCCCSCCCNC(=O)c1cc(-c2cccnc2)nc2ccc(S(=O)(=O)N3CCC(C)CC3)cc12	1%	7%	x	-6%	x
O=C(Oc1cccc(C(=S)N2CCOCC2)c1)c1ccc([N+](=O)[O-])cc1[N+](=O)[O-]	u	-10%	-29%	5.6µM*	-33%
Cc1ncc2c(c1CNC(=O)c1ccc3c(c1)OCO3)CCN(C(=O)c1cn3ccccc3n1)C2	5%	x	x	-10%	x
Clc1ccccc1C1CC(c2ccccc2)Nc2ncnn21 (configuration not stated)	1%	u	40µM*	-8%	3%
N=c1c2c(-c3ccccc3)c(-c3ccccc3)n(Cc3ccco3)c2ncn1Cc1ccco1	11µM*	u	110%	x	-6%
CCC(COC)NC(=O)c1cnn(-c2ncc3c(n2)-c2ccccc2CCC3)c1C (configuration not stated)	-17%	x	x	-2%	x
Cc1ccccc1C1(CC(=O)N2CC3(C)CC2CC(C)(C)C3)CC(=O)N(Cc2cccnc2)C1=O (configuration not stated)	-11%	x	x	-15%	x
COc1cc(C2Nc3cccc4cccc(c34)N2)cc(OC)c1O	-5%	-3%	32µM*	-7%	-5%
CCC(C)Sc1nc2c(cnn2-c2ccc(C)c(C)c2)c(=O)[nH]1 (configuration not stated)	-9%	-14%	40µM*	i	-2%
CCOc1cc(CNCCO)cc(Br)c1OCc1ccc(Cl)cc1Cl	13µM*	8%	83%	x	-6%
O=C(CN(c1ccc(Cl)cc1)S(=O)(=O)c1ccc(Cl)c([N+](=O)[O-])c1)NCCc1ccccc1	3%	-1%	-34%	-12%	0%
Cc1cc(Nc2ccc(C)c(F)c2)n2ncnc2n1	x	-10%	123%	x	-5%
O=C(NCc1ccccc1)C(c1ccc(-c2ccccc2)cc1)N1CCN(C(=O)C2CCCO2)CC1 (configuration not stated)	u	x	x	2.8µM*	x
CN1C(=O)Cc2cc(S(=O)(=O)CCC(=O)Nc3ccc(Cl)c(C(F)(F)F)c3)ccc21	-17%	2%	x	-37%	x
CC(=O)Nc1ccccc1-c1nc(CNC(=O)c2cccc(F)c2)c(C)o1	-19%	x	x	i	x
CCN(CC)CCNC(=O)c1nn(-c2ccc(Cl)cc2)c2c1CCc1cc(OC)ccc1-2	13µM*	x	x	u	x
Clc1ccc(CNc2ncnc3[nH]ncc23)cc1Cl	10µM*	x	x	11µM*	x
COc1cc(/C=N/NC(=O)C(Cc2c[nH]c3ccccc23)NC(=O)OCc2ccccc2)cc([N+](=O)[O-])c1O (configuration not stated)	-16%	-6%	10µM*	0%	15%
